Measured values as given in PubChem BioAssay (EPA / NIEHS).
Results filed as inconclusive are left out. Active and inactive are the calls of the source. How the source made its calls: active means hit-call score of the fitted dose curve at least 0.9, where 1 is the maximum; inconclusive means response in the unintended direction; inactive means score below 0.9.

Each molecule was assayed against human Opioid Receptor Mu (Opiate Mu), OPRM1 (gene 4988) (UniProt P35372) (assay: NVS_GPCR_hOpiate_mu: NovaScreen (NVS) G Protein-Coupled Receptor Assay for human Opioid Receptor Mu (Opiate Mu) (AID 2283290);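 further: hits lower bound tracer signal versus DMSO meaning displacement of the ligand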).
human Opioid Receptor Mu (Opiate Mu), OPRM1 (gene 4988), sequence (P35372 whole entry, looked up): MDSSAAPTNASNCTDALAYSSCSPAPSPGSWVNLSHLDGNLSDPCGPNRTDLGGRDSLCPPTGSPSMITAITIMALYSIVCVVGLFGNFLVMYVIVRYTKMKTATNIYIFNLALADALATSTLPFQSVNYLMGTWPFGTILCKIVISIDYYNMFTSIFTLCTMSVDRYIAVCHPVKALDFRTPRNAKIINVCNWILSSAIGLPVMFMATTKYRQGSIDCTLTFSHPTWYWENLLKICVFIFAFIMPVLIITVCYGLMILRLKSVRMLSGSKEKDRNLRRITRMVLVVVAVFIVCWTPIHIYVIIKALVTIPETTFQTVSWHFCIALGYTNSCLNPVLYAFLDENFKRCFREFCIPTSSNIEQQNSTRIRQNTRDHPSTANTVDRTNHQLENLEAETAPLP
How it was run: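 CHO-derived receptor protein, cell-free; radioligand displacement, filtration + scintillation counting, read at 2.5 h. DMSO = negative control/baseline. Primary: 25 uM single conc, duplicate; secondary: concentration series.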
For `C#CC(O)CCC` (stereo not drawn), the AC50 was 5.3 µM (active).
With `CCCCCCCCCCCCCC[P+](CCCC)(CCCC)CCCC` the AC50 was 1.07 µM (active).
For `CCN(CC)c1ccc(C=O)c(O)c1`, the outcome was “inactive”.
With `CCN(CC)c1ccc(C=O)cc1` the outcome was “inactive”.
With `c1ccc(C[P+](c2ccccc2)(c2ccccc2)c2ccccc2)cc1` the AC50 was 1.09 µM (active).
With `Cc1cccc(C)n1` the outcome was “inactive”.
`Oc1ccc(C2(c3ccc(O)c(C4CCCCC4)c3)CCCCC2)cc1C1CCCCC1` was tested, and the AC50 was 17.3 µM (active).
With `CCCCCCCCn1sc(Cl)c(Cl)c1=O` the AC50 was 8.39 µM (active).

The molecules below were run against rat Neonicotinoid receptor (NNR), Chrna7 (gene 25302) (UniProt Q05941) (assay: NVS_LGIC_rNNR_BungSens: NovaScreen (NVS) Ligand-Gated Ion Channel Assay for rat Neonicotinoid receptor (NNR) (AID 2283315)).
rat Neonicotinoid receptor (NNR), Chrna7 (gene 25302), sequence (Q05941 whole entry, looked up): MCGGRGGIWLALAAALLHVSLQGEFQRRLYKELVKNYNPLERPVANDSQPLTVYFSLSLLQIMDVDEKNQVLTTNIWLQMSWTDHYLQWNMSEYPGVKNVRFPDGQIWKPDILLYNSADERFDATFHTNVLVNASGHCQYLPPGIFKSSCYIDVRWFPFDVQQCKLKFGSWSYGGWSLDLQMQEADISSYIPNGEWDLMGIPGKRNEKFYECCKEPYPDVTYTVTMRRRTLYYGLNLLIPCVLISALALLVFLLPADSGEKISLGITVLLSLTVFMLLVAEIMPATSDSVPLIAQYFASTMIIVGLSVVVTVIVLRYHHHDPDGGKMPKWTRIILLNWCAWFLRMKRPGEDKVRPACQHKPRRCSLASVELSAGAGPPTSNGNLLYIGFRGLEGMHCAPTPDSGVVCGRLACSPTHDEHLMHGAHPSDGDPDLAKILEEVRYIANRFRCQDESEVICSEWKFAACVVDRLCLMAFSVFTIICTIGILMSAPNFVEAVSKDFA
Protocol: NVS_LGIC_rNNR_BungSens is a biochemical, single-readout assay that uses extracted gene-proteins from Rat cortical membranes in a tissue-based cell-free assay. Measurements were taken 2.5 hours after chemical dosing in a 48-well plate.NVS_LGIC_rNNR_BungSens is one of one assay component(s) measured or calculated from the NVS_LGIC_rNNR_BungSens assay. It is designed to make measurements of radioligand binding, a form of binding reporter, as detected with scintillation counting signals by Filter-based radiodetection technology.Data from the assay component NVS_LGIC_rNNR_BungSens was analyzed into 1 assay endpoint. This assay endpoint, NVS_LGIC_rNNR_BungSens, was analyzed in the positive analysis fitting direction relative to DMSO as the negative control and baseline of activity. Using a type of binding reporter, loss-of-signal activity can be used to understand changes in the binding as they relate to the gene Chrna7. Furthermore, this assay endpoint can be referred to as a primary readout, because the performed assay has only produced 1 assay endpoint. To generalize the intended target to other relatable targets, this assay endpoint is annotated to the ion channel intended target family, where the subfamily is ligand-gated ion channel.
Binding assays used specific radioligands (tritiated, iodinated) with non-radioactive competitive displacement ligands in agonist or antagonist protocols (as indicated) and various reference compounds and inhibitors to titrate specific binding to receptors and transporters. Most enzyme assays (CYPs, kinases, phosphatases, proteases, HDACs) used recombinant protein and specific substrates (fluorescence mostly, some colorimetric and radioactive) and inhibitors, followed by a biochemical separation of substrate and product. All assays for the biochemical HTS were initially run in duplicate at a single concentration (10 uM for CYP450 assays and 25 uM for all others). […] Each assay was run with positive and negative controls, and concurrent controls on every plate. The follow-up (secondary) screen tested active chemical-pairs in concentration series, as well as a few additional assays not tested in the primary screen, some selected negative inactives, and several cases re-run in the concentration series for confirmatory purposes.
For `CCN(CC)c1ccc2c(c1)Oc1cc(N(CC)CC)ccc1C21OC(=O)c2ccccc21`, the AC50 was 3.48 µM (active).
For `c1ccc(C[P+](c2ccccc2)(c2ccccc2)c2ccccc2)cc1`, the AC50 was 25 µM (active).
`O=c1cccc[nH]1` was tested, and the outcome was “inactive”.
`Nc1c(Br)cc([N+](=O)[O-])cc1Br` was tested, and the outcome was “inactive”.

What follows are molecules tested against Sodium channel protein type 1 subunit alpha (Rattus norvegicus) (UniProt P04774) (assay: NVS_IC_rNaCh_site2: NovaScreen (NVS) Ion Channel Assay for rat Sodium Channel, Site 2 (NaCh) (AID 2283322);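 further: hit means loss of radioligand binding signal relative to DMSO so AC50 marks displacement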).
How it was run: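 Membranes: rat forebrain. Format: competitive radioligand displacement, filter separation, scintillation readout, 1 h exposure. Primary screen in duplicate at 25 uM; actives retested in concentration series.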
With `COc1ccccc1C=O` the outcome was “inactive”.
For `CC(=O)c1ccccc1N`, the AC50 was 1.65 µM (active).
`CCCC(=O)OCC(COC(=O)CCC)OC(=O)CCC` was tested, and the outcome was “inactive”.
`Brc1ccccn1` was tested, and the outcome was “inactive”.
In the case of `CC(C)(C)c1cc(CCC(=O)NCCCCCCNC(=O)CCc2cc(C(C)(C)C)c(O)c(C(C)(C)C)c2)cc(C(C)(C)C)c1O`, the outcome is reported as “inactive”.
`CCN(CC)c1ccc2c(c1)Oc1cc(N(CC)CC)ccc1C21OC(=O)c2ccccc21` was tested, and the outcome was “inactive”.
`O=C1OC(=O)c2ccc3c4c(ccc1c24)C(=O)OC3=O` was tested, and the outcome was “inactive”.
For `c1ccc(C[P+](c2ccccc2)(c2ccccc2)c2ccccc2)cc1`, the AC50 was 5.54 µM (active).
`O=C=NCc1cccc(CN=C=O)c1` was tested, and the outcome was “inactive”.
For `Oc1ccc(C2(c3ccc(O)c(C4CCCCC4)c3)CCCCC2)cc1C1CCCCC1`, the outcome was “inactive”.

The molecules below were run against human Peripheral-type Benzodiazepine Receptor (PBR), TSPO (gene 706) (UniProt P30536) (assay: NVS_MP_hPBR: NovaScreen (NVS) Membrane Protein Assay for human Peripheral-type Benzodiazepine Receptor (PBR) (AID 2283331);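 further: hits reduce radioligand binding relative to DMSO baseline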).
human Peripheral-type Benzodiazepine Receptor (PBR), TSPO (gene 706), sequence (P30536 whole entry, looked up): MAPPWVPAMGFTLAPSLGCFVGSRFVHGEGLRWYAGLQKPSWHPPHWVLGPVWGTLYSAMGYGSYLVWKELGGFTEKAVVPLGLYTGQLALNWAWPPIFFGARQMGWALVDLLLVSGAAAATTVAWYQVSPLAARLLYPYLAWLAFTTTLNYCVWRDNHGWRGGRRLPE
How it was run: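 Human colonic cell membranes were incubated with test chemical for 1 hour; radioligand binding was measured by filter-based scintillation counting. Primary screen ran in duplicate at 25 uM, with actives followed in concentration series; loss of signal versus DMSO baseline.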
With `CCN=C1C=CC(=C(c2ccc(N(CC)CC)cc2)c2ccc(N(CC)CC)cc2)c2ccccc21` the AC50 was 0.0669 µM (active).
In the case of `CCCCCCCCCc1ccc(OCCO)cc1`, the AC50 is reported as 2.84 µM (active).
`Cc1ccc(S(=O)(=O)C(I)I)cc1` was tested, and the AC50 was 23.2 µM (active).
For `CCCCCCCCCCCCCC[P+](CCCC)(CCCC)CCCC`, the AC50 was 3.52 µM (active).
For `CCCC(=O)OCC(COC(=O)CCC)OC(=O)CCC`, the outcome was “inactive”.
For `CCN(CC)c1ccc(C=O)c(O)c1`, the outcome was “inactive”.
For `CCN(CC)c1ccc(C=O)cc1`, the outcome was “inactive”.
In the case of `CCCCCCCC/C=C\CCCCCCCC(=O)N(C)CC(=O)O`, the outcome is reported as “inactive”.
In the case of `CC(C)Nc1ccc(NC(C)C)c2c1C(=O)c1ccccc1C2=O`, the AC50 is reported as 3.66 µM (active).
`CCN(CC)c1ccc2c(c1)Oc1cc(N(CC)CC)ccc1C21OC(=O)c2ccccc21` was tested, and the outcome was “inactive”.
In the case of `O=C1c2c(O)ccc(Nc3ccc(CCO)cc3)c2C(=O)c2c([N+](=O)[O-])ccc(O)c21`, the AC50 is reported as 9.9 µM (active).
`O=C=NCc1cccc(CN=C=O)c1` was tested, and the AC50 was 4.21 µM (active).
With `CCN=c1cc2oc3cc(NCC)c(C)cc3c(-c3ccccc3C(=O)OCC)c-2cc1C` the AC50 was 0.443 µM (active).
In the case of `O=C=Nc1cccc2c(N=C=O)cccc12`, the AC50 is reported as 0.353 µM (active).

These molecules were tested against human Androgen Receptor (AR), AR (gene 367) (UniProt P10275) (assay: NVS_NR_hAR: NovaScreen (NVS) Nuclear Receptor Binding Assay for human Androgen Receptor (AR) (AID 2283332)).
human Androgen Receptor (AR), AR (gene 367), sequence (P10275 whole entry, looked up): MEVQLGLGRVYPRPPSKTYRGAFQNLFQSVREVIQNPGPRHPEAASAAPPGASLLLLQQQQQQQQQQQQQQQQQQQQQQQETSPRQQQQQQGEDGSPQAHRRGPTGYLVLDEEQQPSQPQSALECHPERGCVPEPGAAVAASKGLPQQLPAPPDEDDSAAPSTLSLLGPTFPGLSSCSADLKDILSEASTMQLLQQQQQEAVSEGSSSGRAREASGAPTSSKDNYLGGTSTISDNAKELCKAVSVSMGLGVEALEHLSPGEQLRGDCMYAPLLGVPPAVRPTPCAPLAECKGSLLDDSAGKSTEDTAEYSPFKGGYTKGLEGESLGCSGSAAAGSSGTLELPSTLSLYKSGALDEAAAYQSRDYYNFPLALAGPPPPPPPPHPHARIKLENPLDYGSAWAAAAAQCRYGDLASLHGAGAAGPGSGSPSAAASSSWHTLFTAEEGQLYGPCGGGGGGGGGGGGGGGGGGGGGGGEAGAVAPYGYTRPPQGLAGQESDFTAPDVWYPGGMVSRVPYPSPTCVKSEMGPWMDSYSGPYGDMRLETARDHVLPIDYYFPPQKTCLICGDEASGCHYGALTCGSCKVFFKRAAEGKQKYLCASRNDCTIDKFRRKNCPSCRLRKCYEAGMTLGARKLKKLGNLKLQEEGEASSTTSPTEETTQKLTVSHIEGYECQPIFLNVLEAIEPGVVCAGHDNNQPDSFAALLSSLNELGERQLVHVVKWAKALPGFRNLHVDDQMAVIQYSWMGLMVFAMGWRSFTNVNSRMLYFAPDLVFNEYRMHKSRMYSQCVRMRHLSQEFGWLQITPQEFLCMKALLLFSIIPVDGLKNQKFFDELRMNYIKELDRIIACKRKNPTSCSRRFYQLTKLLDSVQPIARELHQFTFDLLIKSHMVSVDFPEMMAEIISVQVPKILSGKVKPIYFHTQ
How it was run: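 Actives from a duplicate 25 uM single-point screen went on to concentration series. Read-out after 20 h was scintillation counting of displaced radioligand in LnCAP extract, with DMSO as baseline.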
For `C#CC(O)CCC` (stereo not drawn), the outcome was “inactive”.
In the case of `CCN(CC)c1ccc(C=O)c(O)c1`, the AC50 is reported as 3.82 µM (active).
For `O=C1c2c(O)ccc(Nc3ccc(CCO)cc3)c2C(=O)c2c([N+](=O)[O-])ccc(O)c21`, the AC50 was 13.8 µM (active).

Each molecule was assayed against rat Peripheral-type Benzodiazepine Receptor (PBR), Tspo (gene 24230) (UniProt P16257) (assay: NVS_MP_rPBR: NovaScreen (NVS) Membrane Protein Assay for rat Peripheral-type Benzodiazepine Receptor (PBR) (AID 2283335)).
rat Peripheral-type Benzodiazepine Receptor (PBR), Tspo (gene 24230), sequence (P16257 whole entry, looked up): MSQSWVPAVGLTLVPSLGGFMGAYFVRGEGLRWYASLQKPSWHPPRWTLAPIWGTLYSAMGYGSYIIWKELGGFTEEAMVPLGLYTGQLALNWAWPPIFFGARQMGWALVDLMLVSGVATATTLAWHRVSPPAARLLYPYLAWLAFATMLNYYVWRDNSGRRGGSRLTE
How it was run: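 Radioligand displacement, rat kidney membrane prep, 1 h exposure, filter-based scintillation read; DMSO baseline, loss-of-signal scored. Primary screen at 25 uM in duplicate, actives followed up in concentration series.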
`CCN=C1C=CC(=C(c2ccc(N(CC)CC)cc2)c2ccc(N(CC)CC)cc2)c2ccccc21` was tested, and the AC50 was 0.185 µM (active).
With `Cc1ccc(S(=O)(=O)C(I)I)cc1` the AC50 was 7.18 µM (active).
In the case of `CCCCCCCCCCCCCC[P+](CCCC)(CCCC)CCCC`, the AC50 is reported as 12.2 µM (active).
With `CCN(CC)c1ccc(C=O)c(O)c1` the outcome was “inactive”.
For `CCN(CC)c1ccc(C=O)cc1`, the outcome was “inactive”.
`CCCCCCCC/C=C\CCCCCCCC(=O)N(C)CC(=O)O` was tested, and the outcome was “inactive”.
In the case of `CC(C)Nc1ccc(NC(C)C)c2c1C(=O)c1ccccc1C2=O`, the AC50 is reported as 0.666 µM (active).
In the case of `O=C1c2c(O)ccc(Nc3ccc(CCO)cc3)c2C(=O)c2c([N+](=O)[O-])ccc(O)c21`, the AC50 is reported as 2.38 µM (active).
In the case of `CCN=c1cc2oc3cc(NCC)c(C)cc3c(-c3ccccc3C(=O)OCC)c-2cc1C`, the AC50 is reported as 5.08 µM (active).

The molecules below were run against bovine Estrogen Receptor (ER), ESR1 (gene 407238) (UniProt P49884) (assay: NVS_NR_bER: NovaScreen (NVS) Nuclear Receptor Binding Assay for bovine Estrogen Receptor (ER) (AID 2283345);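 further: actives lower the bound radioligand count which means they displace the ER ligand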).
bovine Estrogen Receptor (ER), ESR1 (gene 407238), sequence (P49884 whole entry, looked up): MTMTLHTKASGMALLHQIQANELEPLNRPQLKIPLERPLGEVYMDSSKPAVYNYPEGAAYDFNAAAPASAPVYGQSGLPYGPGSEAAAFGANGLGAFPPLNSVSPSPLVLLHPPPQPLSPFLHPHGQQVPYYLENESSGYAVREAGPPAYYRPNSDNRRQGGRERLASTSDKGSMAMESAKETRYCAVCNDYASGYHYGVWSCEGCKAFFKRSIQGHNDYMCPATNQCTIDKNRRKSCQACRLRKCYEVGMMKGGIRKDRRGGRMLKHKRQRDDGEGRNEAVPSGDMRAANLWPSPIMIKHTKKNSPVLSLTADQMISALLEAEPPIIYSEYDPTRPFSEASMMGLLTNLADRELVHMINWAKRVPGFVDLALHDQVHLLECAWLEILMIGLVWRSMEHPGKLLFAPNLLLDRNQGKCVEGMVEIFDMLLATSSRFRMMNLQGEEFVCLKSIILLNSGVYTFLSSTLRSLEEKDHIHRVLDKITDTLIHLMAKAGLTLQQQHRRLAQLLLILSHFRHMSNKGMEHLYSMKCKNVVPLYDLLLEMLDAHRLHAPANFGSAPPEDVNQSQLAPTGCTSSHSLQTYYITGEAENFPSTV
How it was run: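 Scintillation counting of displaced radioligand gave the readout; bovine uterine membrane extract supplied the receptor. Measured 18 h post-dose, normalized to DMSO baseline. Single 25 uM duplicate screen preceded concentration-response follow-up.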
In the case of `CCCCCCCCCc1ccc(OCCO)cc1`, the outcome is reported as “inactive”.
`CCCCCCCCCCCCCC[P+](CCCC)(CCCC)CCCC` was tested, and the AC50 was 38.3 µM (active).
With `CCCCCCCC/C=C\CCCCCCCC(=O)N(C)CC(=O)O` the outcome was “inactive”.
`CCCCCCCCn1sc(Cl)c(Cl)c1=O` was tested, and the AC50 was 12.7 µM (active).
For `CCN=c1cc2oc3cc(NCC)c(C)cc3c(-c3ccccc3C(=O)OCC)c-2cc1C`, the AC50 was 8.97 µM (active).

Each molecule was assayed against chimpanzee Androgen Receptor (AR), AR (gene 747460) (UniProt O97775) (assay: NVS_NR_cAR: NovaScreen (NVS) Nuclear Receptor Binding Assay for chimpanzee Androgen Receptor (AR) (AID 2283346);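 further: radioligand displacement from AR measured by scintillation counting in a cell-free assay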).
chimpanzee Androgen Receptor (AR), AR (gene 747460), sequence (O97775 whole entry, looked up): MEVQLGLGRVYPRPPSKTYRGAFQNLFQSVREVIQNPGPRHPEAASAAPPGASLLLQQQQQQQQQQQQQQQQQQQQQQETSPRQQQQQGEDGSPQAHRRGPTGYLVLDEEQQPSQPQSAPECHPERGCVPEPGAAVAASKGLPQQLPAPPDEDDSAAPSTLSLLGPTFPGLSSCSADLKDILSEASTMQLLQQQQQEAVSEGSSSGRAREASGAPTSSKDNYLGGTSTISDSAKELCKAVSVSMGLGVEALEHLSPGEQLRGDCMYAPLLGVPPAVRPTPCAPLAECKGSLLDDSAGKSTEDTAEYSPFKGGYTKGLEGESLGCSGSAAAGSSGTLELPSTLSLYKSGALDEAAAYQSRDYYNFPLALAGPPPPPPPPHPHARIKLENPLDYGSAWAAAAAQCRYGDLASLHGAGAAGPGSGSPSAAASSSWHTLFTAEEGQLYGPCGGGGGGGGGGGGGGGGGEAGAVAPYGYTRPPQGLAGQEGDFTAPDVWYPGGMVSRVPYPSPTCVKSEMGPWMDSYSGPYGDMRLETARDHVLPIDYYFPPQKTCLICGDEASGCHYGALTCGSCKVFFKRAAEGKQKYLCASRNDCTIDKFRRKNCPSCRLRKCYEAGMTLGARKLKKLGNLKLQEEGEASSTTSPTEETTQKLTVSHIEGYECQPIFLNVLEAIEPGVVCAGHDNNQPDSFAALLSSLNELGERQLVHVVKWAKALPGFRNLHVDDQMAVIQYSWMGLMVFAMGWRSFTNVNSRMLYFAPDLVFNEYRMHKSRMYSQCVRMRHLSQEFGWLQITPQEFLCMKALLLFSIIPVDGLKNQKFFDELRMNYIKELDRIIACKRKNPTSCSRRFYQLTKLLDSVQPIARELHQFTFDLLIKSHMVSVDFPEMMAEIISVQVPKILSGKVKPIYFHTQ
How it was run: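 Cell-free radioligand displacement using receptor protein extracted from Sf9/Sf21 cells; bound radioligand measured by scintillation counting 72 hours after chemical dosing. Loss of signal versus DMSO baseline indicates binding; primary screen single-concentration in duplicate at 25 uM, actives followed in concentration series.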
`C#CC(O)CCC` (stereo not drawn) was tested, and the outcome was “inactive”.
For `CCN=C1C=CC(=C(c2ccc(N(CC)CC)cc2)c2ccc(N(CC)CC)cc2)c2ccccc21`, the AC50 was 3.61 µM (active).
With `CCCCCCCCCCCCCC[P+](CCCC)(CCCC)CCCC` the AC50 was 23.1 µM (active).
`CCN(CC)c1ccc(C=O)c(O)c1` was tested, and the AC50 was 0.298 µM (active).
For `O=C1c2c(O)ccc(Nc3ccc(CCO)cc3)c2C(=O)c2c([N+](=O)[O-])ccc(O)c21`, the outcome was “inactive”.

What follows are molecules tested against Estrogen receptor (Homo sapiens) (UniProt P03372) (assay: NVS_NR_hER: NovaScreen (NVS) Nuclear Receptor Binding Assay for human Estrogen Receptor (ER) (AID 2283348)).
Estrogen receptor (Homo sapiens), sequence (P03372 whole entry, looked up): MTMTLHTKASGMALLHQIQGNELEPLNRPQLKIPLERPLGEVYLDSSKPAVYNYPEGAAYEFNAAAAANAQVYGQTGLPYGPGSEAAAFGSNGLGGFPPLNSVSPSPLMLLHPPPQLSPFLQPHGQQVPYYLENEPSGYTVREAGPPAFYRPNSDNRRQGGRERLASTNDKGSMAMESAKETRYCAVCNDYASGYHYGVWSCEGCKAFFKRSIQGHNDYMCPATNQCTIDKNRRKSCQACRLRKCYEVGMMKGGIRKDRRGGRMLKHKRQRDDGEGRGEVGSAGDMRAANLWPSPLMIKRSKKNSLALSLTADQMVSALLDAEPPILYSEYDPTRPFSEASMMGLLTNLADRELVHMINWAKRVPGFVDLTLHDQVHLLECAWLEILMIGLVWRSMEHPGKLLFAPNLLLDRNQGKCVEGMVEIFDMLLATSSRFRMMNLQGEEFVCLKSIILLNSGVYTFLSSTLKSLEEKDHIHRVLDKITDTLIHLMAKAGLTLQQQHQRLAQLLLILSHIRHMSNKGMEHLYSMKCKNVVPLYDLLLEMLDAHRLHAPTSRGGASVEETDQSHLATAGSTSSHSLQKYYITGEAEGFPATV
How it was run: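 Cell-free radioligand binding with protein extracted from MCF7 cells; scintillation counting 18 hours after dosing. Loss of signal versus DMSO baseline read as displacement; primary single-concentration screen at 25 uM in duplicate, actives retested in concentration series.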
With `CCN=C1C=CC(=C(c2ccc(N(CC)CC)cc2)c2ccc(N(CC)CC)cc2)c2ccccc21` the AC50 was 13.8 µM (active).
In the case of `CCCCCCCCCc1ccc(OCCO)cc1`, the outcome is reported as “inactive”.
`CCCCCCCCCCCCCC[P+](CCCC)(CCCC)CCCC` was tested, and the AC50 was 14.3 µM (active).
For `CCCCCCCCn1sc(Cl)c(Cl)c1=O`, the AC50 was 0.549 µM (active).
In the case of `CCN=c1cc2oc3cc(NCC)c(C)cc3c(-c3ccccc3C(=O)OCC)c-2cc1C`, the AC50 is reported as 5.29 µM (active).
